Data on seven molecules can be found in PubChem BioAssay (Tox21).

A number with no mark means an inactive call. Inconclusive results are not listed. Activity calls are given as the source filed them. Unless noted, the call rests on the fitted dose curve; in most records, active means well fitted curve in the direction sought with a large enough effect in the repeat runs; inconclusive means weak or mixed curves; inactive means no such curve, though single readings can be large; an effect the other way counts as inactive or inconclusive.

A short description of assay [1]: qHTS assay to identify small molecule agonists of the hypoxia (HIF-1) signaling pathway - cell viability counter screen (AID 1224844; calls by dose curve; further: nearly all actives have a fitted effect of over 50% in size). Put shortly:
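Same wells as the HIF-1 reporter screen; ME-180 cells carrying HRE-bla, 17 hr treatment at 37C; CellTiter-Glo luminescence read after 30 min at room temperature.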
(qHTS replaces the single test concentration by a dilution series.)

The nature of assay [2]: qHTS assay to identify small molecule agonists of H2AX (AID 1224845; active means well fitted activation curve with a large enough effect in the signal ratio in the repeat runs, not every such curve was filed as active; the % refers to the signal ratio). In outline: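 Wild-type CHO-K1 cells, plated overnight, exposed 3hr at 37C to 15 concentrations (0.76% DMSO final). Lysed, then HTRF anti-pH2AX (S139) cryptate and anti-H2AX-d2 antibodies, 24 hr room temperature; 665/620 nm emission read.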
Assay [3] is described as follows: qHTS assay to identify small molecule agonists of the hypoxia (HIF-1) signaling pathway (AID 1224846; active means well fitted activation curve with a large enough effect in the signal ratio in the repeat runs, not every such curve was filed as active; the % refers to the signal ratio). Put shortly:
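In ME-180 cells bearing an HRE-bla construct, 17 h treatment with DMSO-dissolved compounds at 37C was followed by CCF4-AM loading to quantify reporter induction.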

Assay [4] can be described thus: qHTS assay to identify small molecule agonists of H2AX - cell viability counter screen (AID 1224847; calls by dose curve; further: nearly all actives have a fitted effect of over 30% in size; further: potency means the concentration at half of the fitted maximal effect). Put shortly:
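CHO-K1 cells plated overnight at 37C, then exposed 3 h at 37C to compounds at 15 concentrations (0.76% DMSO final). Viability by CellTiter-Glo luminescence after 30 min at room temperature.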

Assay [5] is described as follows: qHTS RealTime-Glo MT Cell Viability Assay in HepG2 cells - 24 hour (AID 1224867). Further: nearly all actives have a fitted effect of over 50% in size. In outline: (§1)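 HepG2 suspension premixed with RealTime-Glo reagents is plated at 600 cells per well and left 5 h at 37 C/5% CO2. Compounds in DMSO then go in, and bioluminescence reflecting viable cell number is recorded over 40 h.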
The nature of assay [6]: qHTS RealTime-Glo MT Cell Viability Assay in HEK293 cells - 32 hour (AID 1224868). Further: nearly all actives have a fitted effect of over 50% in size. Further: potency means the concentration at half of the fitted maximal effect. Put shortly: (§2)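 Reads taken at 0, 8, 16, 24, 32 and 40 h from the same wells. HEK293 cells (600/well) carried RealTime-Glo reagents from seeding, with compound added after a 5 h settle at 37 C.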
Assay [7] is described as follows: A CellTox Green Cytotoxicity Assay to monitor cytotoxicity in HEK293 cells - 0 hour (AID 1224869). Further: nearly all actives have a fitted effect of over 50% in size. Put shortly: (§3)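 Homogeneous no-lysis format: HEK293 cell suspension mixed with CellTox Green reagent, seeded, incubated 5 h at 37 C/5% CO2, then dosed by pintool with compound in DMSO.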
Assay [8] can be described thus: qHTS RealTime-Glo MT Cell Viability Assay in HepG2 cells - 40 hour (AID 1224870). Further: nearly all actives have a fitted effect of over 50% in size. In outline: (§4)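 HepG2 cells (600/well) mixed with RealTime-Glo MT reagent, settled 5 h at 37 C/5% CO2 before compound addition. Nonlytic NanoLuc luminescence from viable-cell prosubstrate reduction read repeatedly during 40 h treatment at 37 C.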
Assay [9] can be described thus: A CellTox Green Cytotoxicity Assay to monitor cytotoxicity in HEK293 cells - 40 hour (AID 1224871). Further: nearly all actives have a fitted effect of over 45% in size. Put shortly: as §3
A short description of assay [10]: qHTS RealTime-Glo MT Cell Viability Assay in HEK293 cells - 16 hour (AID 1224872). Further: nearly all actives have a fitted effect of over 50% in size. Further: potency means the concentration at half of the fitted maximal effect. In outline:
as §2

Assay [11] in a line: qHTS RealTime-Glo MT Cell Viability Assay in HepG2 cells - 8 hour (AID 1224873). Further: nearly all actives have a fitted effect of over 55% in size. Put shortly: as §4
Assay [12] can be described thus: qHTS RealTime-Glo MT Cell Viability Assay in HEK293 cells - 40 hour (AID 1224874). Further: nearly all actives have a fitted effect of over 50% in size. Further: potency means the concentration at half of the fitted maximal effect. To be noted: RealTime-Glo luminescence; max response: hits give low values. Put shortly:
(§5)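 Measured as luminescence from the same continuously cultured HEK293 wells at successive time points (0, 8, 16, 24, 32, 40 h) after compound addition. Reagent present from seeding; dosing at 5 h; incubation 37 C.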

Assay [13] is described as follows: A CellTox Green Cytotoxicity Assay to monitor cytotoxicity in HEK293 cells - 24 hour (AID 1224875). Further: series mostly up to about 77 µM; nearly all actives have a fitted effect of over 45% in size. Put shortly: as §3
Assay [14] is described as follows: A CellTox Green Cytotoxicity Assay to monitor cytotoxicity in HepG2 cells - 16 hour (AID 1224876). Further: nearly all actives have a fitted effect of over 45% in size. Put shortly:
(§6)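 Fluorescent DNA-binding dye, 600 HepG2 cells/well, 5 h preincubation then compound in DMSO; same plates read at 0–40 h, 37 C.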

A short description of assay [15]: qHTS RealTime-Glo MT Cell Viability Assay in HepG2 cells - 32 hour (AID 1224877). Further: nearly all actives have a fitted effect of over 55% in size. In outline: as §1
A short description of assay [16]: A CellTox Green Cytotoxicity Assay to monitor cytotoxicity in HepG2 cells - 24 hour (AID 1224878). Further: nearly all actives have a fitted effect of over 45% in size. In outline: as §6
Assay [17] is described as follows: A CellTox Green Cytotoxicity Assay to monitor cytotoxicity in HepG2 cells - 40 hour (AID 1224879). Further: nearly all actives have a fitted effect of over 40% in size. In outline: as §6
Assay [18] can be described thus: qHTS RealTime-Glo MT Cell Viability Assay in HEK293 cells - 0 hour (AID 1224880). In outline:
as §5

Assay [19] can be described thus: qHTS assay to identify small molecule antagonists of the estrogen related receptor (ERR) signaling pathway from Tox21 library (AID 1224848). Further: nearly all actives have a fitted effect of over 50% in size. In outline:
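Compounds dissolved in DMSO are pin-transferred onto ERR reporter cells (2,000 per well) that have settled for 6 h at 37 C. Plates then incubate 18 h at 37 C before ONE-Glo luciferase reagent and a luminescence read 30 min later.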
On the % scale 0 is the no-effect control and ±100 the full control effect.

For `Cc1nc2ccccc2n1Cc1ccc(Cl)cc1`, the Potency entry in assay [1], in assay [2], in [4], in [5], in assay [7] and in assay [8] was “inactive” in each case. Moreover, the Potency result in assay [9], in assay [11], in assay [13], in assay [14], in [15] and in assay [16] was “inactive” in each case. Also, the Potency result in [17] and in assay [18] was “inactive” each time. Also, the result in assay [3] was inactive. Besides, the Potency in assay [6] is 1.69 µM (active); in assay [10], 3.01 µM (active); in assay [12], 1.69 µM (active).

`O=C(Cl)c1ccc([N+](=O)[O-])cc1`: the Potency result in assay [1], in assay [2], in assay [4], in assay [5], in [6] and in [7] was “inactive” throughout. The Potency entry in assay [8], in assay [9], in assay [10], in assay [11], in [13] and in [14] was “inactive” in each case. The Potency entry in [15], in [16], in assay [17] and in assay [18] was “inactive” throughout. Moreover, the outcome in [3] was inactive. In assay [12], the max response was 7.36%.

As to `CC1(C)[C@H]2CC[C@]1(C)[C@H](O)C2`, the Potency entry in assay [1], in assay [2], in assay [5], in assay [6], in [7] and in assay [8] was “inactive” in each case. In addition, the Potency entry in [9], in [10], in [11], in [13], in assay [14] and in assay [15] was “inactive” throughout. The Potency entry in assay [16], in [17] and in assay [18] was “inactive” in each case. Also, the molecule was classed as inactive in assay [3]. The Potency in [4] was 1.6 µM (active). Moreover, the max response in assay [12] was -5.57%.

For `COc1ccccc1OC(=O)Oc1ccccc1OC`, the Potency result in assay [1], in assay [2], in assay [4], in [5], in assay [6] and in assay [7] was “inactive” throughout. For the same molecule, the Potency result in [8], in assay [9], in assay [10], in assay [11], in assay [13] and in [14] was “inactive” each time. The Potency result in assay [15], in [16], in [17] and in assay [18] was “inactive” in each case. Further, in assay [3], the molecule was called inactive. Further, the max response in [12] is 1.1%.

Take `c1ccc(CNCc2ccccc2)cc1`: the Potency result in assay [1], in [2], in assay [4], in [5], in assay [6] and in assay [7] was “inactive” each time. Further, the Potency result in assay [8], in assay [9], in assay [10], in assay [11], in assay [13] and in assay [14] was “inactive” each time. The Potency result in [15], in [16], in assay [17] and in [18] was “inactive” throughout. Moreover, the outcome in assay [3] was inactive. Moreover, in [12], the max response was -7.12%.

For the molecule `NCc1ccccc1`, the Potency result in assay [1], in [2], in assay [4], in assay [19], in [5] and in assay [6] was “inactive” each time. Further, the Potency entry in assay [7], in [8], in assay [9], in [10], in [11] and in assay [13] was “inactive” each time. Moreover, the Potency result in assay [14], in [15], in assay [16] and in assay [17] was “inactive” throughout. In assay [3], the result was inactive. For the same molecule, the max response in assay [12] was 2.09%.

As to `CCCCOC(=O)c1ccccc1C(=O)OCC(CC)CCCC` (stereo unspecified), the Potency result in assay [1], in assay [2], in [4], in assay [5], in [6] and in assay [7] was “inactive” in each case. Moreover, the Potency result in assay [8], in assay [9], in assay [10], in assay [11], in assay [13] and in assay [14] was “inactive” in each case. Besides, the Potency entry in assay [15], in assay [16], in assay [17] and in assay [18] was “inactive” each time. In assay [3], the molecule was called inactive. Also, the max response in assay [12] was -10%.
